Assay [1] in a line: liver-stage malaria parasite load reduction – cell-based, known kinase inhibitor set, luminescence, hepatoma host viability (AID 624392).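 Note: infected cells incubated roughly two days before readout.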 The note with it: Plasmodium liver stage in hepatoma cells, luciferase luminescence, concentration not given here; liver cell % of control: measured here: host liver cell viability; parasite % of control: stronger effect = lower value.
Assay [2] is described as follows: altered dexamethasone sensitivity, NF-kB reporter, cell-based, luciferase, IL-1B stimulus (AID 624486).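 For percent of negative control (+Dex): 100% = mean signal of vehicle control wells on the plate.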 The settings on record: IL-1B + dexamethasone, luminescence; percent of negative control (+Dex): actives lie on both sides, concentration not given here; z-score: measured here: IL-1B alone, no Dex.
Assay [3] deals with Cellular tumor antigen p53 (Homo sapiens) (UniProt P04637). In words: GFP-p53 level modulators in HPV16+ cells – imaging, known kinase inhibitor set, EGFP/DsRed ratio (AID 1053116).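 Note: cells exposed to compounds for 24 h at 37 °C before reading.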 The settings on record: GFP-p53 stability, stronger effect = higher value; EGFP object count: measured here: GFP-p53 positive objects count.
Sequence of Cellular tumor antigen p53 (Homo sapiens) (P04637 whole entry, looked up): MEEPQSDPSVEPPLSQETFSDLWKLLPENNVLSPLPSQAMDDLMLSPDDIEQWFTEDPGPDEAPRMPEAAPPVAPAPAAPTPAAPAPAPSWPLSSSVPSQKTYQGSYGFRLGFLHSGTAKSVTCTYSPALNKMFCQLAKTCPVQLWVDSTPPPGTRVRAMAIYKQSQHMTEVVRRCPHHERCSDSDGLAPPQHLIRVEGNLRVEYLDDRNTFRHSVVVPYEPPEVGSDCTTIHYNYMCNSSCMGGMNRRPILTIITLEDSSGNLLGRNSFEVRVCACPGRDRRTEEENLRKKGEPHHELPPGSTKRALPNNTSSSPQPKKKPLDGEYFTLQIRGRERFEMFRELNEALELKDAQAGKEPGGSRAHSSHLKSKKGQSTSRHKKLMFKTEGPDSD
Assay [4] can be described thus: inducers of IRF3 signaling, differentiated THP-1 – cell-based, PMA-stimulated THP-1, luminescence (AID 1053176). The settings on record: PMA-differentiated THP-1, IRF3 reporter luminescence; stronger effect = higher value.
Assay [5] is described as follows: C. elegans survival during P. aeruginosa infection – whole organism (AID 651566).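 Note: tested at 14 µM; sign flipped so higher z means a lower ratio.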 The settings on record: C. elegans killed by P. aeruginosa, survival ratio.
The nature of assay [6]: pro-inflammatory signaling induction in mouse macrophages – cell-based, murine, luminescence (AID 652131). The note with it: murine macrophage pro-inflammatory reporter, stronger effect = higher value.
Assay [7] in a line: MELAS cybrid and Rieske KO viability enhancers – cell-based, MELAS cybrids, Rieske KO mouse fibroblasts, CellTiter-Glo, primary screen (AID 1508586;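 active = mean z-score across replicates of 1.96 or higher in either the MELAS or the Rieske mutant cell line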;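 note: z relative to plate mean and SD of compound and empty wells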). The settings on record: low glucose. In general terms: ATP-based viability assays read luminescence as a measure of living cells.

The structures appear in SMILES notation. Active and inactive are the calls of the source. Unless noted, the rule behind the calls is not given here.

`O=[N+]([O-])c1ccc2c(c1)C(c1ccccc1Cl)=Nc1cn[nH]c1N2`: in assay [1], the liver cell % of control was 101% and the parasite % of control is 21.4% (inactive). In assay [2], the percent of negative control (+Dex) is 109% (inactive) and the z-score is -0.52. Besides, in assay [3], the EGFP object count amounted to 12 and the EGFP/DsRed ratio was 0.495 (inactive). Further, the fraction signal in assay [4] was -0.005 (inactive).

`O=C1NC(=O)C(c2ccccc2Cl)=C1Nc1cc(Cl)c(O)c(Cl)c1` gave a liver cell % of control in assay [1] of 90.9%. Moreover, the parasite % of control in assay [1] was 128% (inactive). The percent of negative control (+Dex) in assay [2] is 95.5% (inactive). In addition, the z-score is 0.49 in assay [2]; -0.07 (inactive) in assay [5]; 0.319 (inactive) in assay [6]; -0.0492 (inactive) in assay [7] (MELAS cybrid survival, CellTiter-Glo 48 h, stronger effect = higher value); -0.159 in assay [7] (Rieske KO mouse fibroblast survival, CellTiter-Glo 72 h). The fraction signal in assay [4] is -0.002 (inactive).

For the compound `COc1ccc(OC)c(C2=C(c3cn(C)c4ccccc34)C(=O)NC2=O)c1`, in assay [1], the liver cell % of control stood at 105% and the parasite % of control is 22.1% (inactive). Also, in assay [2], the percent of negative control (+Dex) was 99% (inactive) and the z-score was -0.03. Besides, in assay [3], the EGFP object count worked out at 15 and the EGFP/DsRed ratio is 0.328 (inactive). The fraction signal in assay [4] is -0.003 (inactive).

With `Cn1cc(C2=C(c3cn(CCO)c4ccccc34)C(=O)NC2=O)c2ccccc21`, in assay [1], the liver cell % of control worked out at 89.7% and the parasite % of control was 54.6% (inactive). Moreover, in assay [2], the percent of negative control (+Dex) was 124% (inactive) and the z-score was -1.11. In addition, in assay [3], the EGFP object count was found to be 25 and the EGFP/DsRed ratio is 0.285 (inactive). Besides, the fraction signal in assay [4] was -0.0245 (inactive).

Regarding `O=C1OC(=O)C(c2c[nH]c3ccccc23)=C1c1c[nH]c2ccccc12`, in assay [1], the liver cell % of control is 99.6% and the parasite % of control was 48.8% (inactive). Moreover, in assay [2], the percent of negative control (+Dex) is 95% (inactive) and the z-score stood at 1. Moreover, in assay [3], the EGFP object count worked out at 3.5 and the EGFP/DsRed ratio is 0.0625 (inactive). The fraction signal in assay [4] was -0.018 (inactive).

As for `Cn1cc(C2=C(c3cn(C)c4ccccc34)C(=O)NC2=O)c2ccccc21`, in assay [1], the liver cell % of control was 115% and the parasite % of control is 66.6% (inactive). Besides, in assay [2], the percent of negative control (+Dex) was 110% (inactive) and the z-score is -0.485. Moreover, in assay [3], the EGFP object count is 25.5 and the EGFP/DsRed ratio was 0.17 (inactive). Moreover, the fraction signal in assay [4] was -0.001 (inactive).

With `N#CCn1c(=O)c(Oc2ccc(F)cc2F)cc2cnc(NC3CCOCC3)nc21`, in assay [1], the liver cell % of control came out at 96.2% and the parasite % of control was 58.4% (inactive). Also, in assay [2], the percent of negative control (+Dex) is 97% (inactive) and the z-score is -0.11. In addition, in assay [3], the EGFP object count was found to be 2.5 and the EGFP/DsRed ratio is 0.064 (inactive). The fraction signal in assay [4] was -0.007 (inactive).

Turning to `Cn1cc(C2=C(c3cccc(N)c3)C(=O)NC2=O)c2ccccc21`, in assay [1], the liver cell % of control was 102% and the parasite % of control was 14.9% (inactive). Also, in assay [2], the percent of negative control (+Dex) was 124% (active) and the z-score was -1.23. For the same compound, in assay [3], the EGFP object count is 23.5 and the EGFP/DsRed ratio is 0.303 (inactive). Besides, the fraction signal in assay [4] was -0.005 (inactive).

Consider `CCOc1ccccc1CCN=C1NC(=O)C(=Cc2ccc3ncccc3c2)S1`, for which, in assay [1], the liver cell % of control is 106% and the parasite % of control was 66% (inactive). In addition, in assay [2], the percent of negative control (+Dex) was 90% (inactive) and the z-score is -0.335. Moreover, in assay [3], the EGFP object count is 11.5 and the EGFP/DsRed ratio is 0.141 (inactive). In addition, the fraction signal in assay [4] was 0.031 (inactive).

The values above are taken from PubChem BioAssay.
